Data from PubChem BioAssay (EPA / NIEHS).
Several values for one entry are separate records, joined by “and”; a condition that tells them apart may be missing. Equal entries are not always repeated. Results filed as inconclusive are left out. Activity calls are given as the source filed them. Rule for the calls: active = hit-call score of the fitted dose curve at least 0.9, where 1 is the maximum; inconclusive = response in the unintended direction; inactive = score below 0.9.

Tests used:
[1] = ACEA_ER_AUC_viability: ACEA Biosciences xCELLigence Real-Time Cell Analysis on Estrogen Receptor Agonism for Viability (AID 2283782);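 note: hit means loss of impedance signal meaning reduced cell growth or viability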
Summary of the method: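 Continuous-exposure impedance cell analysis uses T-47D cells in charcoal-stripped serum, eight 1:4 dilutions topping at 100 uM final, biological duplicate. Area under the growth curve at 80 h is fitted against DMSO baseline.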

AR (gene 367) [2] = target: AR (gene 367) (UniProt P10275); experiment: ACEA_AR_antagonist_80hr: ACEA Biosciences xCELLigence Real-Time Cell Analysis on Androgen Receptor Antagonism for Proliferation (AID 2283787);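 note: 22Rv1 human prostate cancer cells with growth followed by electrical impedance; hits lower the impedance growth signal relative to DMSO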
Sequence of AR (gene 367) (P10275 whole entry, looked up): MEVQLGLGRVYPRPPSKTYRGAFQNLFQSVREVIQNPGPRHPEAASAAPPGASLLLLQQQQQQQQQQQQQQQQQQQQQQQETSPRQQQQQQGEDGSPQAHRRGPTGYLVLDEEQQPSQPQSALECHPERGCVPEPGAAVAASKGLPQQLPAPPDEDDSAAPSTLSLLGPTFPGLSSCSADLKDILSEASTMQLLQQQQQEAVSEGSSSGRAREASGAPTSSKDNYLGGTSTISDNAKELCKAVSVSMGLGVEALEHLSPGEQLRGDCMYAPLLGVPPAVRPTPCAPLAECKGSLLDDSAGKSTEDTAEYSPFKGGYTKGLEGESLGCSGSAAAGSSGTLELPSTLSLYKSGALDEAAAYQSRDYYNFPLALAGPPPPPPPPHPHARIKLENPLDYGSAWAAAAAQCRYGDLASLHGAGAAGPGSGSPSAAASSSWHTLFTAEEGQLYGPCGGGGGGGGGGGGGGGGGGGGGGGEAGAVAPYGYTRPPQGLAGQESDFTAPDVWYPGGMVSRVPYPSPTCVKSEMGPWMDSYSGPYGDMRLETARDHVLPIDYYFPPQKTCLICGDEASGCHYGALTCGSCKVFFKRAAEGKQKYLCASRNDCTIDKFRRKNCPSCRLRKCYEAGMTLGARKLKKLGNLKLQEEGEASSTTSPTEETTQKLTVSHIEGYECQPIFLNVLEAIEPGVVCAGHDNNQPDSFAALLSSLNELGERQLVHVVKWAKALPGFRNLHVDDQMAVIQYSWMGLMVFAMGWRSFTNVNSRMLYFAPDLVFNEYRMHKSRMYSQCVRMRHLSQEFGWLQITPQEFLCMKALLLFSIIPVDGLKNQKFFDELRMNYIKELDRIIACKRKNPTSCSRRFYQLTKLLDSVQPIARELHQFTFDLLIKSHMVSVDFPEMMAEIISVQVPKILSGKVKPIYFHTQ
Summary of the method: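 Using 22Rv1 cells held in assay medium, we dosed compounds (100 uM maximum final, 1:4 serial, eight points, 0.5% DMSO at top) and recorded cell-electrode impedance; the 80 hr timepoint was analyzed against DMSO.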

[3] = STM_H9_NormalizedViability: Cytotoxicity Assessment at 120 hours in the Stemina devTOX quickPredict H9 human embryonic stem cell (hESC)-based Assay (AID 2283784)
Summary of the method: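 Viability of the cell layer was taken from live-cell protease cleavage of a fluorogenic substrate after compound exposure of undifferentiated H9 stem cells, with replenishment each 24h. Fluorescence was normalized to vehicle (0.1% DMSO).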

AR (gene 367) [4] = target: AR (gene 367) (UniProt P10275); experiment: ACEA_AR_agonist_80hr: ACEA Biosciences xCELLigence Real-Time Cell Analysis on Androgen Receptor Agonism for Proliferation (AID 2283783);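 note: hits increase impedance growth signal above DMSO baseline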
Summary of the method: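 Real-time cell-growth kinetics were recorded by electrode impedance in 22Rv1 cells exposed to test chemicals up to 100 uM final; the 80 h timepoint served as the readout, fitted upward relative to DMSO controls, in biological duplicate.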

SMILES: NC(=O)N1C(=O)C(C(=O)c2cc(Cl)cs2)c2cc(F)c(Cl)cc21 (stereo not given)
- AC50 [1]: 87.5 µM (active)
- outcome (AR (gene 367) [2]): inactive

SMILES: CCCCCCCCCCCCCC[N+](C)(C)C
- AC50 [1]: 15.9 µM (active) and 6.59 µM (active)

SMILES: Cc1cc(CCN2CCN(c3nsc4ccccc34)CC2)cc2c1NC(=O)CC2(C)C
- AC50 [1]: 18.2 µM (active)
- AC50 [3]: 6.3 µM (active)
- AC50 (AR (gene 367) [2]): 18.7 µM (active)

SMILES: OCCC(F)(F)C(F)(F)C(F)(F)C(F)(F)C(F)(F)C(F)(F)C(F)(F)C(F)(F)F
- outcome [1]: inactive
- outcome (AR (gene 367) [2]): inactive

SMILES: c1ccc2c(c1)ccc1ccccc12
- outcome [1]: inactive
- AC50 [3]: 79.9 µM (active)
- AC50 (AR (gene 367) [2]): 50 µM (active)

SMILES: O=C(O)c1ccccc1C(c1ccc(O)cc1)c1ccc(O)cc1
- outcome [1]: inactive
- outcome (AR (gene 367) [2]): inactive

SMILES: CN1CCN(c2ccccc2/C=C2\SCCN(c3ccc(Cl)c(Cl)c3)C2=O)CC1
- AC50 [1]: 50 µM (active)
- outcome [3]: inactive

SMILES: COc1ccc([N+](=O)[O-])cc1N
- outcome [3]: inactive

SMILES: CC(=O)CC(C)(C)O
- outcome (AR (gene 367) [2]): inactive

SMILES: O=C(/C=C/c1ccc(O)cc1)CC(=O)/C=C/c1ccc(O)cc1
- outcome [1]: inactive
- outcome (AR (gene 367) [4]): inactive
- AC50 (AR (gene 367) [2]): 29.9 µM (active)
